Reference: PubChem BioAssay (NCATS)
Records with an inconclusive call do not appear. Values without a mark were called inactive. Active and inactive are the calls of the source. Calls come from the whole dose curve.

molecular target: Peroxisome proliferator-activated receptor delta (Homo sapiens) (UniProt Q03181); assay: qHTS assay for small molecule agonists of peroxisome proliferator-activated receptor delta signaling (AID 588534); conditions: HEK293T PPARdelta-UAS-bla, beta-lactamase ratio, 18 h; series mostly up to 76.7 µM; activation: at the top concentration;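 note: 0% = DMSO basal wells and 100% = positive control agonist at 10 µM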
Sequence (Q03181 whole entry, looked up): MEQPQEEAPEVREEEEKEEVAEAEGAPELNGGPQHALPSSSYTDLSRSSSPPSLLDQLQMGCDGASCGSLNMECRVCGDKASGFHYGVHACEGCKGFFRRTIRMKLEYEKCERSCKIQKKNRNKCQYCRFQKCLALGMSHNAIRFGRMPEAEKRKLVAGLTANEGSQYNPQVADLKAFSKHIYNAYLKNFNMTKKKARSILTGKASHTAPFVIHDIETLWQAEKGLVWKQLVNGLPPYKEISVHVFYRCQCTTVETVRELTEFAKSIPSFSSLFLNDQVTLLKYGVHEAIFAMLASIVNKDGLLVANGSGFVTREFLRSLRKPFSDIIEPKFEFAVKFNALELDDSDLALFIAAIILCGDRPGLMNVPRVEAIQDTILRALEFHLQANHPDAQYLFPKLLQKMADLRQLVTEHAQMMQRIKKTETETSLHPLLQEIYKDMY
Source text: NIH Chemical Genomics Center [NCGC] U.S. Environmental Protection Agency [EPA] National Institutes of Environmental Health Sciences [NIEHS] National Toxicology Program [NTP] NCGC Assay Overview The Peroxisome proliferator-activated receptors (PPARs) are lipid-activated transcription factors of the nuclear receptor superfamily with three distinct subtypes namely PPAR alpha, PPAR delta (also called PPAR beta) and PPAR gamma. All these subtypes heterodimerizes with Retinoid X receptor (RXR) and have different physiological functions. […] This role of PPAR delta implicates the potential use of its ligands in the treatment of metabolic disorders.
Compounds were screened in a titration series in 1536-well format. […] Concentration-response titration points for each compound were fitted to the Hill equation yielding concentrations of half-maximal stimulation (EC50) and maximal response (efficacy) values. qHTS protocol for PPAR-delta beta-lactamase assay in agonist mode [Step] [Parameter] [Value] [Description] 1. Reagent; 6 uL; 4000 cells/well 2. Incubation; 37 C for 5 hrs 3. Compounds; 23 nL; 0.59 nM to 92 uM 4. […] Incubation; 37 C for 18 hrs 6. Detection reagent; 1 uL of CCF4-dye 7. Incubation; RT for 2 hrs 8. Detection; Fluorescence; Envision plate reader

Row | SMILES | activation [%] | outcome
1 | C(CCOCC1CO1)COCC1CO1 (stereo not given) | 9.58 | 
2 | CN(C)C(=O)Nc1ccc(Cl)cc1 |  | inactive
3 | Nc1ccc(Oc2ccc(N)cc2)cc1 | -6.13 | 
4 | Clc1cccc2ccccc12 | 7.87 | 
5 | Cc1coc2c1CCC(C)C2 (stereo not given) | 9.31 | 
6 | Clc1cccc(Cl)c1 | 1.04 | 
7 | CCN(CC)N=O | 11 | 
8 | C=C(Cl)CCl | 0.881 | 
9 | O=C(O)c1cccc(Cl)c1 | 4.68 | 
10 | C=CC(=O)OCC(CC)CCCC (stereo not given) |  | inactive
11 | CCOP(=O)(OCC)OCC |  | inactive
12 | CCCCOC(=O)c1ccccc1N | 6.46 | 
13 | c1ccc(N=NNc2ccccc2)cc1 |  | inactive
14 | COC(=O)Nc1cccc(OC(=O)Nc2cccc(C)c2)c1 | 1.85 | 
15 | ClCc1ccccc1 | 5.44 | 
16 | COC(C)(C)C | -1.15 | 
17 | c1ccoc1 | 8.55 | 
18 | O=P(OCCCl)(OCCCl)OCCCl | -1.15 | 
19 | Oc1cccc(Cl)c1Cl | 9.93 | 
20 | O=NN1CCCCC1 | -2.62 | 

Row | SMILES | activation [%] | outcome
21 | Nc1ccc(Cl)c(Cl)c1 | 0.442 | 
22 | COC(=O)c1ccccc1N | 1.44 | 
23 | CC(C)(C)c1ccccc1O |  | inactive
24 | CCCCC(=O)Cl | 2.19 | 
25 | C=CCCl | 13.2 | 
26 | NC1CCC(CC2CCC(N)CC2)CC1 (stereo not given) |  | inactive
27 | Oc1ccc(Cl)c(Cl)c1Cl | 4.63 | 
28 | O=[N+]([O-])c1ccc(Cl)c(Cl)c1Cl | 12.4 | 
29 | Oc1c(Cl)cccc1Cl | -0.396 | 
30 | CC(C)(Cl)Cl | 7.48 | 
31 | ClCCOCCCl | -1.09 | 
32 | c1ccc2c(c1)CCNC2 | -2.45 | 
33 | ClC(Br)Br | 5.31 | 
34 | Nc1cc(Cl)ccc1Cl | 3.64 | 
35 | Oc1c(Cl)c(Cl)cc(Cl)c1Cl | 2.72 | 
36 | Cl/C=C/Cl | -4.26 | 
37 | CCCCCCCCCCCCCl | 5.77 | 
38 | C/C=C/CC#N | 5.99 | 
39 | Cc1ccc(N)cc1C | 5.39 | 
40 | O=Cc1ccc(Cl)cc1Cl | 3.79 | 
